Results from the supplement of paper PMC11732987, “Enantioselective OTUD7B fragment discovery through chemoproteomics screening and high-throughput optimisation” (Communications Chemistry, 2025).

Assays:
Assay in all cases: log2 ratio of Biotin-Ahx-Ub-VS probe labelling (fragment/DMSO); higher = less target engagement (more negative = stronger competition), active = hit call of the paper (q ≤ 0.05, log2 ratio ≤ -1)
Details in all cases: compound concentration: 200 uM; treatment time: 3 h
OTUD6B = target: T1, OTUD6B (UniProt Q8N6M0)
T1 sequence (whole entry): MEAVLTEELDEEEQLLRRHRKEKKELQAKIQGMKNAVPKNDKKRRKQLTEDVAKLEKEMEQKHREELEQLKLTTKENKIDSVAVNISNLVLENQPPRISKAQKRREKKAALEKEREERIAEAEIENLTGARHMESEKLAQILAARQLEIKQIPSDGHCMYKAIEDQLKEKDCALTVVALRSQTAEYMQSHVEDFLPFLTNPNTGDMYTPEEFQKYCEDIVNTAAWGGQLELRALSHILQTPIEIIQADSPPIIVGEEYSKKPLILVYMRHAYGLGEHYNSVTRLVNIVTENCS
Procedure, shortened: (§1)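 Fragment (200 µM) or vehicle was incubated for 3 h with triplicate HEK293T lysate samples of 495 µg, which were then treated with Biotin-Ahx-Ub-VS at 0.5 µM final for 1 h. Labelled DUBs were enriched on NeutrAvidin, digested with LysC and trypsin, and analysed by diaPASEF LC-MS/MS. Values are average log2 fragment/vehicle ratios from an unpaired t-test on global-median-normalised Spectronaut label-free quantities, using proteins with ≥2 unique peptides.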

OTUD7B = target: T2, OTUD7B (UniProt Q6GQQ9)
T2 sequence (whole entry): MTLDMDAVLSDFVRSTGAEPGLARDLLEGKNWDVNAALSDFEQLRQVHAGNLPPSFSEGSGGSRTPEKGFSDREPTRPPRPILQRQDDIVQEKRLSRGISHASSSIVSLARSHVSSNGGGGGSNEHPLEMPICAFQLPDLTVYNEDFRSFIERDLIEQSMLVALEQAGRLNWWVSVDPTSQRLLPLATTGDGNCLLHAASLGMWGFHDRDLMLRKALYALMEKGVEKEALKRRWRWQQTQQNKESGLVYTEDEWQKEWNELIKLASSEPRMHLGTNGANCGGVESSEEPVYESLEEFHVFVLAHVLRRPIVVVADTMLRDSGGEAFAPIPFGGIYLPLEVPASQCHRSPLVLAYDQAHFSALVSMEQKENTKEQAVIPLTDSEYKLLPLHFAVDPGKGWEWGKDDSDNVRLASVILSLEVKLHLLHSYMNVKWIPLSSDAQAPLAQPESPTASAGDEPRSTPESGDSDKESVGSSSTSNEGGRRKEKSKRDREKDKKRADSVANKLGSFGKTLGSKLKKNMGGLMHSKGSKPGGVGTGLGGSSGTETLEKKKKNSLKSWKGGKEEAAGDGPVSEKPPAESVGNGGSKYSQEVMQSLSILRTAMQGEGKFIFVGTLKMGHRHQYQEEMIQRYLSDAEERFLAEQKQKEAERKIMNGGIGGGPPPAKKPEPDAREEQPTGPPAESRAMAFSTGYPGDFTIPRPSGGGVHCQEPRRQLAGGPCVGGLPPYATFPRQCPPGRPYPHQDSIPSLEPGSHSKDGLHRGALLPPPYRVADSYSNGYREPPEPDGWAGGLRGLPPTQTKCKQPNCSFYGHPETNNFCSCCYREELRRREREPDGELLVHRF
Procedure, shortened: as §1

PRPF8 = PRPF8 (UniProt Q6P2Q9)
Procedure, shortened: as §1

PSMD7 = target: T3, PSMD7 (UniProt P51665)
T3 sequence (whole entry): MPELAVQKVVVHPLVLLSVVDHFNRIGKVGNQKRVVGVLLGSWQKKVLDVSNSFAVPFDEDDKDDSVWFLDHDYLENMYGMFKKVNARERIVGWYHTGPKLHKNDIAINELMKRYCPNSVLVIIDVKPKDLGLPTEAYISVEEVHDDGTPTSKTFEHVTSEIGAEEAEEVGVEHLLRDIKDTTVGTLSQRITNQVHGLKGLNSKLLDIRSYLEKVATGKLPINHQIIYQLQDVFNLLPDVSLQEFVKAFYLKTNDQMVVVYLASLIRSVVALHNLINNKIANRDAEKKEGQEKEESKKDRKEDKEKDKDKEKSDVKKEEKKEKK
Procedure, shortened: as §1

UCHL1 = UCHL1 (UniProt P09936)
Procedure, shortened: as §1

UCHL3 = target: T4, UCHL3 (UniProt P15374)
T4 sequence (whole entry): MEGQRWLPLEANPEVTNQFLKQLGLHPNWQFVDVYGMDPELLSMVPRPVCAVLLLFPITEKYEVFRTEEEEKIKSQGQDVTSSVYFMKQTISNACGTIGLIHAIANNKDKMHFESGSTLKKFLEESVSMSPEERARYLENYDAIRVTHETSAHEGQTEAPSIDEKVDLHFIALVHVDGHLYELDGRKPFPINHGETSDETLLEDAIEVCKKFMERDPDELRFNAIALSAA
Procedure, shortened: as §1

UCHL5 = target: T5, UCHL5 (UniProt Q9Y5K5)
T5 sequence (whole entry): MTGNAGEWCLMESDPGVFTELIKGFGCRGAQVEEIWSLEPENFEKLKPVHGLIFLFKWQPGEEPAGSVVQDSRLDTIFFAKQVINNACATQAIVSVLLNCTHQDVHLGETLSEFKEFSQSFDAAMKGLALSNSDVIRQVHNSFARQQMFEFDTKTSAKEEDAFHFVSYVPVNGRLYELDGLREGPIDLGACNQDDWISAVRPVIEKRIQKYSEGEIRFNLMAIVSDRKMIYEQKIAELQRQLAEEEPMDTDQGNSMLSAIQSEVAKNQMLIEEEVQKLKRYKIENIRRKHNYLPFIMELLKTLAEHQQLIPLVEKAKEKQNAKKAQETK
Procedure, shortened: as §1

USP10 = USP10 (UniProt Q14694)
Procedure, shortened: as §1

USP15 = target: T6, USP15 (UniProt Q9Y4E8)
T6 sequence (whole entry): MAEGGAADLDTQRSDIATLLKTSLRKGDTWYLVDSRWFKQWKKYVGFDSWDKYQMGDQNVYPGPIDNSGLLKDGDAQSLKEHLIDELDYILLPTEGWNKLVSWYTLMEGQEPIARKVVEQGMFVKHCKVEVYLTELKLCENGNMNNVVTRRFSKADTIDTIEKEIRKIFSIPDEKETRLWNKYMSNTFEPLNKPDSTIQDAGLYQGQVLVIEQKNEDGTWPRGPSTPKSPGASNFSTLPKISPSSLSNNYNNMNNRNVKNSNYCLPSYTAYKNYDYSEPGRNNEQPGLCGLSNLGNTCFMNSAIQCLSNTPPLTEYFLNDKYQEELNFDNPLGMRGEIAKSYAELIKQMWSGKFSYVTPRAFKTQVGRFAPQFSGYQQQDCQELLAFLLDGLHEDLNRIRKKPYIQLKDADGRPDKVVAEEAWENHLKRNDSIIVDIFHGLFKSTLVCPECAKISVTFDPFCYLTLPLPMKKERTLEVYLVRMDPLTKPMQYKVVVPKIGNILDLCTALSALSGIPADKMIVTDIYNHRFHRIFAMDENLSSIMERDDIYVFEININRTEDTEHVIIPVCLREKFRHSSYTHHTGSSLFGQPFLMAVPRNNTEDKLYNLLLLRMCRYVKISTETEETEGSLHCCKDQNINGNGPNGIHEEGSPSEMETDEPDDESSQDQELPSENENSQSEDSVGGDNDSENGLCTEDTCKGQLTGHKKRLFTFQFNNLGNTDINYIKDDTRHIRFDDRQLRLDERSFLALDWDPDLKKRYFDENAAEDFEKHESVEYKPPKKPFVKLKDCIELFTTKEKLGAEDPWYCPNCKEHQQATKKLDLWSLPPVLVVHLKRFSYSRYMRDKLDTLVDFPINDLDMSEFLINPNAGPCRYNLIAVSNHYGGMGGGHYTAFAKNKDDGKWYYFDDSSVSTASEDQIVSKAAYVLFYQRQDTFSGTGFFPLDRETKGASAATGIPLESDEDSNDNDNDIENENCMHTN
Procedure, shortened: as §1

USP16 = USP16 (UniProt Q9Y5T5)
Procedure, shortened: as §1

Measured: log2 ratio of Biotin-Ahx-Ub-VS probe labelling

Sequence of USP10 (Q14694 whole entry): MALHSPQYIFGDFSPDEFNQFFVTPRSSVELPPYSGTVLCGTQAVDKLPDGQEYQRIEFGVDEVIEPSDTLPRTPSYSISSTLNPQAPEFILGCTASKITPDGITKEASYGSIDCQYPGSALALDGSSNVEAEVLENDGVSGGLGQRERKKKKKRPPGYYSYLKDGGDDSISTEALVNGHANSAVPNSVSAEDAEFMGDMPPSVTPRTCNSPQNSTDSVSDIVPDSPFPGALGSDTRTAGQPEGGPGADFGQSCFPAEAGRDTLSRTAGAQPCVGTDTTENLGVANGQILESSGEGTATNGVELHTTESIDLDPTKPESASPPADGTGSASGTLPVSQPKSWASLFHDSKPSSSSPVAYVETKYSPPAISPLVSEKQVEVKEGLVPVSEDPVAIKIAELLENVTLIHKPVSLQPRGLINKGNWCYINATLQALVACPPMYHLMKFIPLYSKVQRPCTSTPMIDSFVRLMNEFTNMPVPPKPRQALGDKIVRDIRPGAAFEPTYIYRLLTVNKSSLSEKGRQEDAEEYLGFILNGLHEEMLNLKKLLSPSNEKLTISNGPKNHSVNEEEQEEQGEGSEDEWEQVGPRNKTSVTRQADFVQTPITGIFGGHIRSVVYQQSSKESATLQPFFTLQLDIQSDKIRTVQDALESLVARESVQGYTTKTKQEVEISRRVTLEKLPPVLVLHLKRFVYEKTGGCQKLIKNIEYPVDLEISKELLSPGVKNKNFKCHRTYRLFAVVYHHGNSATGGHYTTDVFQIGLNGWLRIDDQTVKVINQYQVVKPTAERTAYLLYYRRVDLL
Sequence of USP16 (Q9Y5T5 whole entry, looked up): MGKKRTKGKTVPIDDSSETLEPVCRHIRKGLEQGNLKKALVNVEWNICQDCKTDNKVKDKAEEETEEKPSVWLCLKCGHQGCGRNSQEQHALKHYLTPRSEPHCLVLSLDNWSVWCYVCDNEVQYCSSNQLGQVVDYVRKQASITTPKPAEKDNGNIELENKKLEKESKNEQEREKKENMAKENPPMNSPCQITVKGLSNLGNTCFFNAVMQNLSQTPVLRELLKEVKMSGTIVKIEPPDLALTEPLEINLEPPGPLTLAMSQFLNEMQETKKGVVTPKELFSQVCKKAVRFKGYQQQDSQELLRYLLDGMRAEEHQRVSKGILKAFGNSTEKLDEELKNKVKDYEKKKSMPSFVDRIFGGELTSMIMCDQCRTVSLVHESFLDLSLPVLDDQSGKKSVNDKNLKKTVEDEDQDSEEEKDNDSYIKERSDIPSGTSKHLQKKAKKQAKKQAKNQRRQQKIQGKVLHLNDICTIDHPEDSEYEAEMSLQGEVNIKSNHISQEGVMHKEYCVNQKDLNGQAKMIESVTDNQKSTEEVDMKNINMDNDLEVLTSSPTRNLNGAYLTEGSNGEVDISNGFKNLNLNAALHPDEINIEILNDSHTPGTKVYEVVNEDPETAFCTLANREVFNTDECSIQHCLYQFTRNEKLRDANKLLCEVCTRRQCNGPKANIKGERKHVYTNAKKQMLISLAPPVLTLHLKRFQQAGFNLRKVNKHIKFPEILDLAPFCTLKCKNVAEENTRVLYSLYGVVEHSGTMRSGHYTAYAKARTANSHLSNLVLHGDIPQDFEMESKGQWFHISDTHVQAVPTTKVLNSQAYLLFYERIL
Sequence of UCHL1 (P09936 whole entry, looked up): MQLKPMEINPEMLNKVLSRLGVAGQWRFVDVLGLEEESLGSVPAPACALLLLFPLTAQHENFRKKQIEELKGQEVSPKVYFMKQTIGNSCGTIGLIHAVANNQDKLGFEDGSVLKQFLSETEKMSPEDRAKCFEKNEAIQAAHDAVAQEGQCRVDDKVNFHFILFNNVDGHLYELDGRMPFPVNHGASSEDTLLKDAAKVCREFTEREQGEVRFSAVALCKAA

CCc1c[nH]c(CNC(=O)CCl)n1.Cl
inactive: OTUD6B -0.246 | OTUD7B -0.369 | PRPF8 0.073 | PSMD7 -0.469 | UCHL3 0.0893 | UCHL5 -0.335 | USP10 -0.218 | USP15 -0.538 | USP16 -0.0099
active: UCHL1 -1.33
